In all, about 69,000 compounds went through this assay and about 8,600 (12%) showed an effect of 50% or more. Many of the other results were omitted from the sample, so strong results are more common in it than they were.
Tested on: Plasmodium berghei
Assay: Screen against P. berghei liver stage (PbLuc), transformed with Luciferase, at 10uM
Type: functional, HepG2
Conditions: tested at 10 uM

Going from `CC(=O)c1ccc(S(=O)(=O)NCC2CCN(c3cnccn3)CC2)cc1` to `O=C(CC1CC1)N1CCN(Cc2cccnc2)c2ncccc2C1`, the INHIBITION falls from 35% to 0.618%.

First: O=C(CC1CCN(c2cccnn2)CC1)NC1CCOCC1
Second: CC1CCC(NC(=O)CNC2(c3cccc(Br)c3)CCOCC2)CC1 (stereo not drawn)
The INHIBITION of the first is higher: 3.48% for the first, -7.46% for the second.

Compared with `O=C(CCN1CCCCO1)N1CCC(CO)(CCc2ccccc2)CC1`, `CNC(=O)CN1CCOCC2(CCCN(CCc3ccccc3)C2)C1` (stereo not drawn) is higher in INHIBITION: -29% for the first, 43.2% for the second.

Compared with `O=C(NCc1cccnc1)C1CC(=O)N(CC2CC2)C1` (stereo not drawn), `CC(=O)N1Cc2ccnn2CC(C(=O)NCc2cccnc2)C1` (stereo not drawn) is higher in INHIBITION: 37% for the first, 46.6% for the second.

Going from `O=C(NCC1CC1)C1CN(Cc2ccncc2)Cc2ccnn2C1` (stereo not drawn) to `Cc1ccc(CN2Cc3ccnn3CC(C(=O)NCC3CC3)C2)o1` (stereo not drawn), the INHIBITION falls from -2.35% to -31%.

First: Cc1noc(C)c1CN1Cc2ccnn2CC(C(=O)NCC2CC2)C1 (stereo not drawn)
Second: Cc1noc(C)c1CNCC1Cn2nncc2CO1 (stereo not drawn)
The INHIBITION of the first is higher: 85.8% for the first, 40.3% for the second.

First: CS(=O)(=O)N1Cc2ccnn2CC(C(=O)NCc2cccnc2)C1 (stereo not drawn)
Second: COCCN1CCO[C@@H]2CN(C(=O)NCc3cccnc3)CC[C@@H]2C1
The INHIBITION of the first is higher: 77.4% for the first, 29.8% for the second.

First: CNCC(=O)N1CC(c2cc(Nc3ncccn3)nc(C)n2)C1
Second: Cn1nccc1C(=O)N1C[C@@H]2CC[C@H](Oc3cccc(F)c3)[C@@H]2C1
The INHIBITION of the first is higher: 29.6% for the first, 25.6% for the second.

Going from `CCn1ncc2c1CCCC2NCc1cc(OC)cc(OC)c1` (stereo not drawn) to `COc1cccc(CNC(=O)c2cccnc2SC(C)C)c1`, the INHIBITION falls from 37.9% to 7.27%.

First: CC(C)n1cc(C(=O)NCCCn2ccnc2)c2n[nH]c(=O)c-2c1
Second: CC(C)NC(=O)c1cc(-c2ccc(S(C)(=O)=O)cc2)nc2c1cnn2C
The INHIBITION of the first is lower: -7.57% for the first, 24.2% for the second.

First: Cc1ccc(N2CC[C@H]3C[C@H](C(=O)NCc4ccco4)O[C@@H]3C2)cc1
Second: CS(=O)(=O)N[C@@H]1COC[C@@H]2CN(Cc3ccco3)C[C@@H]21
The INHIBITION of the first is higher: 40.1% for the first, 18.4% for the second.

Going from `CC(C)CN1CCS(=O)(=O)[C@@H]2CCN(S(=O)(=O)CC(C)C)CC[C@@H]21` to `CCc1ccccc1OCCN1CCC(NS(C)(=O)=O)CC1`, the INHIBITION rises from 2.41% to 43.1%.

Going from `Cc1ccc(C(=O)NC2CCN(C(C)C)C2)c(=O)[nH]1` (stereo not drawn) to `Cc1oncc1C(=O)N[C@@H]1CN(Cc2ccoc2)C[C@@H]2CCCO[C@@H]21`, the INHIBITION rises from 20.8% to 43%.

Compared with `CC(C)NC(=O)c1cc(-c2ccc(S(C)(=O)=O)cc2)c2cnn(C)c2n1`, `CN(C)C(=O)c1cc(-c2ccc(S(C)(=O)=O)cc2)c2cnn(C)c2n1` is lower in INHIBITION: 94.6% for the first, 25.9% for the second.

Compared with `CCN(C)Cc1n[nH]c(=O)n1-c1ccc(C)c(C)c1`, `COc1cccc(NC(=O)CC2Cn3ncnc3NC2=O)c1` (stereo not drawn) is lower in INHIBITION: 46.7% for the first, 25.9% for the second.

Going from `O=C(CC1Cn2ncnc2NC1=O)Nc1ccccc1` (stereo not drawn) to `O=C(CC1Cn2ncnc2NC1=O)Nc1cccc(C(F)(F)F)c1` (stereo not drawn), the INHIBITION rises from -46.2% to 54%.

First: CN(Cc1cncnc1)Cc1cn2c(n1)CN(C1CCOC1)CC2 (stereo not drawn)
Second: Cc1nc(CN(Cc2ccccc2F)C2CCC2)no1
The INHIBITION of the first is higher: 1.28% for the first, -16.6% for the second.

Compared with `CCOC(=O)N1CCN(C(=O)c2snnc2-c2ccccc2)CC1`, `Cc1cc(C(=O)N2CCN(C(=O)CCC3CCCCC3)CC2)n(C)n1` is higher in INHIBITION: -7.27% for the first, 56.5% for the second.

First: COCc1ccccc1CNC(=O)CN1CCC2(CCOC2)C1 (stereo not drawn)
Second: COc1ccc(Cl)cc1CNC(=O)CN1CCC2(CCOC2)C1 (stereo not drawn)
The INHIBITION of the first is higher: 68.4% for the first, 39.6% for the second.

Going from `CCCOc1cccc(CNC(=O)CN2CCN(C)CC2C)c1` (stereo not drawn) to `CCOc1cccc(CNC(=O)CN2CCC3(CCOC3)C2)c1` (stereo not drawn), the INHIBITION rises from 36.9% to 61.9%.

First: COCc1ccccc1CNC(=O)CN1CCCC1c1noc(C)n1 (stereo not drawn)
Second: CNC(=O)CCc1cc(C)nc(C2CCCCN2)n1 (stereo not drawn)
The INHIBITION of the first is lower: -1.05% for the first, 26.3% for the second.

First: COc1cc(N2CCC3(CC2)OCC(=O)NC3C)ncn1 (stereo not drawn)
Second: COC(=O)c1ccc(OC)c(OC23CCCN(CC2)C3)c1 (stereo not drawn)
The INHIBITION of the first is higher: 10.6% for the first, -9.76% for the second.

First: Cc1cc(F)cc(S(=O)(=O)NC(=O)CCc2cncc(F)c2)c1
Second: O=C(c1cc(F)cc(F)c1)N1CCC2(CC1)CC2
The INHIBITION of the first is lower: 38.9% for the first, 73.2% for the second.

Compared with `O=C(COc1ccccc1F)NCC(O)(c1ccccc1)C1CC1` (stereo not drawn), `CS(=O)(=O)N[C@H]1CN(CCOCc2ccccc2)C[C@@H]1C1CC1` is higher in INHIBITION: -22.7% for the first, 15% for the second.

First: CCC(=O)N1CCN(c2cc(N(C)C)cnn2)CC1
Second: CC(C)CC(=O)N1CCN(c2cc(N(C)C)cnn2)CC1
The INHIBITION of the first is lower: -15.6% for the first, 22.2% for the second.

Going from `CN(C)c1cnnc(N2CCN(C(=O)CCC3CCCCC3)CC2)c1` to `Cc1nn(C)c(C)c1C(=O)N1CCN(C(=O)CCC2CCCCC2)CC1`, the INHIBITION falls from 76.7% to 28.7%.

First: Cc1nn(C)c(C)c1C(=O)N1CCN(C(=O)CC2CCCCC2)CC1
Second: Cc1nc(N2CCCC2)nc2c1CN(C(=O)NC(C)C)CC2
The INHIBITION of the first is higher: 39.4% for the first, -9.74% for the second.

Compared with `CCN1CC(C(=O)NCCn2cccc2)CCC1=O` (stereo not drawn), `CCc1ccccc1OCCN1C[C@@H](NS(C)(=O)=O)[C@H](C(C)C)C1` is higher in INHIBITION: 44.8% for the first, 57.3% for the second.

First: NCc1cc(-c2ccccc2)n2nccc2n1
Second: O=C1Cc2cc(NC(=O)N3CCCN(Cc4cccs4)CC3)ccc2N1
The INHIBITION of the first is lower: 41.2% for the first, 42.7% for the second.

Compared with `CCOC(=O)CNC(=O)c1cc2n(n1)CCCO2`, `CCNC(=O)c1cc2n(n1)CCCO2` is higher in INHIBITION: -0.996% for the first, 9.41% for the second.

First: CCOC(=O)c1cc2n(n1)CCCO2
Second: O=C(Nc1ccc2c(c1)OCCO2)N1CCCN(Cc2cccs2)CC1
The INHIBITION of the first is higher: 57.6% for the first, -14.1% for the second.

Going from `N#Cc1ccc(C(=O)N2CCC3(CC2)CC3)cc1` to `O=C(c1cc(F)cc(F)c1)N1CCC(O)(C(F)(F)F)CC1`, the INHIBITION falls from 40.8% to 25.4%.

Going from `O=C1CCc2cc(NC(=O)N3CCCN(Cc4cccs4)CC3)ccc21` to `CC(C)[C@@H]1CN(Cc2c[nH]nc2-c2ccc(F)cc2)C[C@H]1NS(C)(=O)=O`, the INHIBITION falls from 53.8% to -5.22%.

Compared with `CC(C)[C@@H]1CN(CCOc2ccc(Cl)cc2)C[C@H]1NS(C)(=O)=O`, `CC(C)[C@@H]1CN(CCCOc2ccc(F)cc2)C[C@H]1NS(C)(=O)=O` is higher in INHIBITION: 14.6% for the first, 54.5% for the second.

From ChEMBL document CHEMBL4513216, “Probing the Open Global Health Chemical Diversity Library for Multistage-Active Starting Points for Next-Generation Antimalarials” (ACS Infect Dis, 2020)
